Consider 47 molecules from ChEMBL document CHEMBL3988442, “University of Dundee, Small-Polar-MMV Screening Library” (2021).

Assay [1] addresses T1, Aspartate--tRNA(Asp/Asn) ligase (Mycobacterium tuberculosis (strain ATCC 25618 / H37Rv)) (UniProt P9WFW3).
T1 sequence (whole entry): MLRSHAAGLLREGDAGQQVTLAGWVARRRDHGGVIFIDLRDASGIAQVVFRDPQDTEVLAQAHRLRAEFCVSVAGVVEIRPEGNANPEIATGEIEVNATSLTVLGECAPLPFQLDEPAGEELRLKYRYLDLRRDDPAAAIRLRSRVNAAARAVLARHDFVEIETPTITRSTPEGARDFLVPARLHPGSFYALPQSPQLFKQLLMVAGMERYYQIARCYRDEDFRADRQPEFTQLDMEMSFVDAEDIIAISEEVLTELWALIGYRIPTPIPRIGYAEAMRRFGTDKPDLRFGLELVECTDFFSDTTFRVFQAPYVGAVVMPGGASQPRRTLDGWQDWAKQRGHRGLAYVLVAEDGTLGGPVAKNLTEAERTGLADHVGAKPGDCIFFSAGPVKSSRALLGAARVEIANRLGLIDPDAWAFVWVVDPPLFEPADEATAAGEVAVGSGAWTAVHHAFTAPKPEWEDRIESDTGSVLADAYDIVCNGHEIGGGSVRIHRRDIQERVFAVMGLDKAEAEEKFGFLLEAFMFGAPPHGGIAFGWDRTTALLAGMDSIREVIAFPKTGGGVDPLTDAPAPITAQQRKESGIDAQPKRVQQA
The assay is described as follows: Assay for Asp RNA synthetase-1 from Mycobacterium tuberculosis. It counts as functional. More on the design: scale not given: direction of the effect not stated beside the values. Conditions: 30 µM.

For assay [2], the target named is Shiga toxin 2 (Escherichia coli O157:H7) (UniProt P09385+P09386). The assay is described as follows: E. coli 0.157:H7 Shiga Toxin SOP - stx2 screening assay. Type of assay: functional. More on the design: scale not given: direction of the effect not stated beside the values. Conditions: 30 µM.

As to `O=C(C1CCN(c2snc3ccccc23)CC1)N1CCCCCC1`, the values for the Percent Effect in assay [1] and in assay [2] were 3.13% and -32.4%, respectively.
In the same order, the values of `Cn1c(Cn2cccn2)nnc1C1CCCN(c2ccncc2)C1` (centres undefined) are 1.37% and -3.13%.
The corresponding values for `Cc1nc(CN2CCOCC3(CCN(c4cccnc4)CC3)C2)cs1` are 1.87% and -2.54%.
The corresponding values for `CC(=O)NC1CCCN(C(=O)NCc2cccnc2N(C)C)C1` (centres undefined) are -7.86% and -12.4%.
On to `O=C(C1CCOCC1)N1C[C@@H]2[C@@H](C1)OCC(=O)N2CC1CC1`, for which the Percent Effect is 3.77% in assay [1] and -0.921% in assay [2].
Consider `Cc1ncc(CN2Cc3ccccc3O[C@]3(CC[C@H](CO)CC3)C2)cn1`, for which the Percent Effect in assay [1] was determined as 0.551%; in assay [2], 18.1%.
In the same order, the values of `O=C(C1=CCCC1)N1CCC[C@]2(C[C@@H](Oc3ncccc3F)CO2)C1` are 0.0684% and 7.81%.
In the same order, the values of `c1cncc(N2CCOCC3(CCCN(c4nncs4)C3)C2)c1` (centres undefined) are 2.36% and -5.55%.
With `CC(C)NC(=O)c1nnn(-c2cccc(C(F)(F)F)c2)c1N`, the Percent Effect in assay [1] was 0.111%; in assay [2], -1.08%.
In the case of `CNC(=O)C(C)(C)NC(=O)c1cc(OCC2CCC2)cc(C(=O)OC)c1`, the values for the Percent Effect in assay [1] and in assay [2] were 9.31% and 7.4%, respectively.
For `O=C([C@@H]1CC[C@@H]2[C@@H](CCN2Cc2cccc(F)c2)O1)N1CCCCO1`, the Percent Effect in assay [1] is 0.291%; in assay [2], -15%.
The corresponding values for `CC(CNC(=O)c1ccccc1Oc1cccnc1)N(C)C` (centres undefined) are -2.89% and -5.12%.
As for `CC(C)Nc1nc2c(cc1C(=O)NCC1CC1)CCNCC2`, the figures for the Percent Effect in assay [1] and in assay [2] were 0.611% and 2.86%, respectively.
Turning to `Cc1cnn(CCNCc2nc(-c3ccccc3Cl)no2)c1`, the Percent Effect in assay [1] is -2.88%; in assay [2] it was -10.8%.
Consider `CCCOc1cc(CNC(=O)Nc2cccnc2N2CCCC2)ccn1`, for which the results for the Percent Effect in assay [1] and in assay [2] were 1.75% and -9.71%, respectively.
For the molecule `CCn1c(C(=O)N2CCN(C(=O)NC(C)C)CC2)cc2ccccc21`, the Percent Effect in assay [1] worked out at 2.76%; in assay [2] it was 18.3%.
The corresponding values for `O=C(c1ccccc1-c1ccccc1)N1CCOC2(CNCCOC2)C1` (centres undefined) are 1.51% and -1.85%.
For the molecule `CC(=O)N1CCC2(CCCN(C(=O)c3ccccc3)C2)C1` (centres undefined), the values for the Percent Effect in assay [1] and in assay [2] were -1.28% and -1.81%, respectively.
The corresponding values for `Cc1ccn(-c2cccc(C(=O)N3CCCC(n4ccnc4C)C3)c2)n1` (centres undefined) are -0.301% and -7.17%.
Turning to `COCCOc1ccccc1CNCc1c(C)nn(C)c1N(C)C`, the figures for the Percent Effect in assay [1] and in assay [2] were 2.62% and 23.1%, respectively.
The corresponding values for `Cn1cc(C(=O)N2CCCC(n3cccn3)C2)c2ccccc21` (centres undefined) are -0.132% and -6.71%.
In the case of `COCC1c2c(cnn2CC2CC2)CCN1Cc1ccc(OC)cc1` (centres undefined), the Percent Effect was found to be 0.786% in assay [1] and 4.64% in assay [2].
As for `CN1CCN(CC2CC2)C(=O)c2cnc(N3CC[C@@H](O)C3)nc21`, the figures for the Percent Effect in assay [1] and in assay [2] were 3.75% and -9.73%, respectively.
Take `Cc1ccc(NC(=O)N2CCOC(C)C2)cc1Cl` (centres undefined): the Percent Effect in assay [1] was found to be 0.866%; in assay [2], 1.77%.
Turning to `Cc1nn(C)c(C)c1C1CCCN1C(=O)c1cc[nH]n1` (centres undefined), the Percent Effect in assay [1] is -5.05%; in assay [2], 11.4%.
In the same order, the values of `Cc1ncsc1C(=O)NCCOc1ncc(Cl)cc1Cl` are 3.06% and -33.3%.
The corresponding values for `Cn1nc(CNC(=O)C2CC2)cc1C1CC1` are -2.99% and -14.8%.
As for `Cn1cc(C(=O)N2CCC(Cc3nccs3)CC2)cn1`, the Percent Effect in assay [1] turned out to be 2.4%; in assay [2], 59.9%.
In the same order, the values of `O=C([C@H]1CCCO1)N1CCc2ncnc(NC3CC3)c2CC1` are 2.52% and -32%.
The corresponding values for `CCC(C)(C)NC(=O)C1CC(=O)N(CC2CC2)C1` (centres undefined) are 5.42% and 28.9%.
Regarding `CS(=O)(=O)NC1CCCN(C(=O)NCc2cccnc2)C1` (centres undefined), the Percent Effect in assay [1] is -0.548%; in assay [2] it was 26.7%.
With `COc1ccc(C2=CCN(C(=O)CN(C)CC(N)=O)CC2)cc1`, the Percent Effect in assay [1] was -2.46%; in assay [2], -18.1%.
The corresponding values for `Cn1c(C2CC2)nc2c1CCN(CCS(=O)(=O)c1ccccc1)C2` are -5.83% and 6.27%.
The corresponding values for `O=C1CO[C@@H]2CN(Cc3cccs3)C[C@H]2N1CC1CC1` are 12.1% and -3.56%.
The corresponding values for `O=C(c1ccsc1)N1CCc2c(COCc3ccncc3)cncc2C1` are -1.03% and -68.5%.
`CCn1cc(NC(=O)C2CCN(CC(=O)N3CCOCC3)CC2)cn1`: the Percent Effect in assay [1] is -3.23%; in assay [2] it was 21.6%.
Turning to `O=C(CN(Cc1ccccc1)CC1CCOCC1)Nc1nccs1`, the Percent Effect is 2.07% in assay [1] and -19% in assay [2].
In the case of `CC(C)NC(=O)CC1COC2(CCN(Cc3cccs3)CC2)C1` (centres undefined), the results for the Percent Effect in assay [1] and in assay [2] were -0.0228% and -27.2%, respectively.
In the case of `COCCOc1ccc(NC(=O)N(C)Cc2ccsc2)cn1`, the values for the Percent Effect in assay [1] and in assay [2] were 0.514% and -8.11%, respectively.
The corresponding values for `Cc1cccc(C(=O)N2CCN(S(C)(=O)=O)[C@@H](C)C2)c1C` are -3.1% and -11.5%.
For the molecule `Cc1cnn(CC2CN(CCN3CCCC3=O)CCO2)c1` (centres undefined), the Percent Effect in assay [1] is -4.53%; in assay [2], 8.14%.
Take `CCOCCN1CCN(Cc2cccc(C(=O)N(C)C)c2)CC1`: the Percent Effect is -3.67% in assay [1] and -26.9% in assay [2].
`CCc1nccn1C1CCCN(C(=O)CCc2nccs2)C1` (centres undefined): the Percent Effect in assay [1] was found to be 2.69%; in assay [2] it was 16.2%.
In the same order, the values of `CCN1CCC(NC(=O)CN2CCCC2Cn2nc(C)cc2C)CC1` (centres undefined) are -0.781% and 17.1%.
In the same order, the values of `CCc1ccccc1NC(=O)N1CCn2cnc(COC)c2C1` are -3.09% and 6.27%.
For `CN(C(=O)c1cccc(C(=O)NCC(F)(F)F)c1)c1ccccc1`, the results for the Percent Effect in assay [1] and in assay [2] were -2.65% and -62.9%, respectively.
The corresponding values for `Cc1ccc(F)c(C(=O)N2CCN(S(C)(=O)=O)[C@@H](C)C2)c1` are -2.79% and -20.5%.
